The text below walks through data of PubChem BioAssay AID2284063 (EPA ToxCast).

SMILES strings stand for the structures. Results filed as inconclusive are left out. Active and inactive are the calls of the source. Rule for the calls: active = hit-call score of the fitted dose curve at least 0.9, where 1 is the maximum; inactive = score below 0.9.

The target in the assay is human BTK TK Kinase, BTK (gene 695) (UniProt Q06187). The experiment in a line: ERF_TW_ENZ_hBTK: Eurofins (ERF) Enzymatic Radiometric [10 uM ATP] LeadHunter Assay for human BTK TK Kinase. The procedure: ERF_TW_ENZ_hBTK is a biochemical, single-readout assay that uses extracted gene-proteins in a cell-free assay. Measurements were taken 0.5 hour after chemical dosing in a 96-well plate. See BTK Human TK Kinase Enzymatic Radiometric Assay [10 uM ATP], Panlabs.ERF_TW_ENZ_hBTK is an assay component calculated from the ERF_TW_ENZ_hBTK assay. It is designed to measure enzyme activity using a type of enzyme reporter as detected by scintillation counting with radiometry technology.Data from the assay component ERF_TW_ENZ_hBTK was analyzed at the assay endpoint, ERF_TW_ENZ_hBTK, in the positive analysis fitting direction relative to DMSO as the negative control and baseline of activity. Using a type of enzyme reporter, loss-of-signal activity can be used to understand changes in enzymatic activity as they relate to gene BTK. To generalize the intended target to other relatable targets, this assay endpoint is annotated to the kinase intended target family, where the subfamily is tyrosine kinase (tk).
Chain of human BTK TK Kinase, BTK (gene 695) (Q06187 whole entry, looked up): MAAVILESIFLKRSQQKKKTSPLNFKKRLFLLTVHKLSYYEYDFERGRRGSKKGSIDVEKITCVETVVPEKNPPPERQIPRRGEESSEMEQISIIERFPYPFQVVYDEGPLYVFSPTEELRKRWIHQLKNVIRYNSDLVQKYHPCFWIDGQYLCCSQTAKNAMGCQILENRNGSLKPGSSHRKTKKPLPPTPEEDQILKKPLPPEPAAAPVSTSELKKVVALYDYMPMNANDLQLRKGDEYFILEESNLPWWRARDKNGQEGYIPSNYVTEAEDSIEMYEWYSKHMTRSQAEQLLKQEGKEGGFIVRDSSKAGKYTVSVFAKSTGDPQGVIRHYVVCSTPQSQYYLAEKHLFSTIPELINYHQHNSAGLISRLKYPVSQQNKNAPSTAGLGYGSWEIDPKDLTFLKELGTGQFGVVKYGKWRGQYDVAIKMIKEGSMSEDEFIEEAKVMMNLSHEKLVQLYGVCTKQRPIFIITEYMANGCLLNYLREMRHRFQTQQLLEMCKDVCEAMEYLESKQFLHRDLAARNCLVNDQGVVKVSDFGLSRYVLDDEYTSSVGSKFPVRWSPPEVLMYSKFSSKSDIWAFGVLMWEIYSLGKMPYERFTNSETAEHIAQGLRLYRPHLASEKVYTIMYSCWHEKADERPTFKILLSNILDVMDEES
Human recombinant protein kinase BTK expressed in insect Sf21 cells is used. Test compound and/or vehicle is preincubated with 200 ng/ml enzymedouble dagger in modified HEPES buffer pH 7.4 for 15 minutes at 37C. […] An aliquot is removed and counted to determine the amount of [32P]Poly(Glu:Tyr) formed. […]
For `O=C(/C=C/c1ccc(O)cc1)CC(=O)/C=C/c1ccc(O)cc1`, the half-maximal activity concentration (AC50) – broadly, the concentration giving half of the maximal activity seen – was 6.13 µM (active).
